Data reported in PubChem BioAssay AID1159580 (chemical genetic matrix, 2015).
Screen size: about 5,500 compounds; about 2,000 (36%) were called active. Another 18% or so got no clear call; they are omitted. The list shows a part of the results. Values without a mark were called inactive. Rule as the data show it: active = normalized growth mostly below about 0.91 (no sharp cut-off); inconclusive = no clear call, values can overlap the other calls; inactive = mostly above about 0.92.

Assay: chemical genetic growth profiling, strain panel (AID 1159580);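 also: tested at 20 µM; growth read once vehicle control cultures reached saturation at 30 °C; 1 = growth at the plate median or of vehicle wells; lower values mean less growth of the strain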
Details: S. cerevisiae deletion strains, growth OD

N#Cc1nccnc1Sc1ccc(Cl)cc1
normalized growth (locus YAL013W, strain DEP1, hits give low values): 0.946 | normalized growth (locus YBR229C, strain ROT2, hits give low values): 0.936 | normalized growth (locus YDL101C, strain DUN1, hits give low values): 0.948 | normalized growth (locus YDR150W, strain NUM1, hits give low values): 1.03 | normalized growth (locus YEL061C, strain CIN8, hits give low values): 0.914 | normalized growth (locus YGR078C, strain PAC10, hits give low values): 0.962 | normalized growth (locus YHR030C, strain SLT2, hits give low values): 0.537 (active) | normalized growth (locus YHR087W, strain rtc3, hits give low values): 0.978 | normalized growth (locus YJL187C, strain SWE1, hits give low values): 0.949 | normalized growth (locus YJR043C, strain POL32, hits give low values): 0.993 | normalized growth (locus YJR075W, strain HOC1, hits give low values): 0.986 | normalized growth (locus YKL190W, strain CNB1, hits give low values): 0.932 | normalized growth (locus YLR039C, strain RIC1, hits give low values): 0.698 (active) | normalized growth (locus YLR058C, strain SHM2 (second series), hits give low values): 0.929 (active) | normalized growth (locus YLR085C, strain ARP6, hits give low values): 0.686 (active) | normalized growth (locus YLR262C, strain YPT6, hits give low values): 0.729 (active) | normalized growth (locus YML094W, strain GIM5, hits give low values): 0.905 | normalized growth (locus YMR219W, strain ESC1, hits give low values): 0.93 (active) | normalized growth (locus YMR263W, strain SAP30, hits give low values): 0.963 | normalized growth (locus YNL128W, strain TEP1, hits give low values): 0.945 | normalized growth (locus YNL153C, strain GIM3, hits give low values): 0.988 | normalized growth (locus YNL298W, strain CLA4 (second series), hits give low values): 0.868 | normalized growth (locus YNL322C, strain KRE1, hits give low values): 0.925 (active) | normalized growth (locus YNR030W, strain Alg12, hits give low values): 0.927 | normalized growth (locus YPL055C, strain LGE1, hits give low values): 1.01 | normalized growth (locus YPL241C, strain CIN2, hits give low values): 0.941 | normalized growth (locus YPR135W, strain CTF4, hits give low values): 0.556 (active)
